Molecules are shown by their SMILES. “And” between values parts separate entries of the source, which are not always exact repeats. Equal entries are not always repeated. Records with an inconclusive call do not appear. A structure can be active in one record and inactive in another. The source made the active and inactive calls. Unless noted, the call rests on the fitted dose curve; in most records, active means well fitted curve in the direction sought with a large enough effect in the repeat runs; inconclusive means weak or mixed curves; inactive means no such curve, though single readings can be large; an effect the other way counts as inactive or inconclusive.

Assay [1] can be described thus: qHTS assay to identify aromatase inhibitors - cell viability counter screen (AID 743084).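 Further: cells stimulated with testosterone during compound exposure; nearly all actives have a fitted effect of over 55% in size.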 Further: potency means the concentration at half of the fitted maximal effect. In general terms: qHTS replaces the single test concentration by a dilution series.
For assay [2], the target named is Aryl hydrocarbon receptor (Homo sapiens) (UniProt P35869). Put plainly: qHTS assay to identify small molecule that activate the aryl hydrocarbon receptor (AhR) signaling pathway (AID 743085). Further: nearly all actives have a fitted effect of over 15% in size. Further: potency means the concentration at half of the fitted maximal effect.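 On activation: HG2L7.5c1 human HepG2 liver cells with stably integrated DRE-driven firefly reporter; series mostly up to about 70 µM.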 In outline: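 Steps: seed HepG2-AhR-luc cells; allow 5 h at 37C; pin-transfer test compound or vehicle; incubate 24 h at 37C; add viability dye (30 min, 37C) and read fluorescence; add luciferase substrate (30 min, RT) and read luminescence.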
Sequence of Aryl hydrocarbon receptor (Homo sapiens) (P35869 whole entry, looked up): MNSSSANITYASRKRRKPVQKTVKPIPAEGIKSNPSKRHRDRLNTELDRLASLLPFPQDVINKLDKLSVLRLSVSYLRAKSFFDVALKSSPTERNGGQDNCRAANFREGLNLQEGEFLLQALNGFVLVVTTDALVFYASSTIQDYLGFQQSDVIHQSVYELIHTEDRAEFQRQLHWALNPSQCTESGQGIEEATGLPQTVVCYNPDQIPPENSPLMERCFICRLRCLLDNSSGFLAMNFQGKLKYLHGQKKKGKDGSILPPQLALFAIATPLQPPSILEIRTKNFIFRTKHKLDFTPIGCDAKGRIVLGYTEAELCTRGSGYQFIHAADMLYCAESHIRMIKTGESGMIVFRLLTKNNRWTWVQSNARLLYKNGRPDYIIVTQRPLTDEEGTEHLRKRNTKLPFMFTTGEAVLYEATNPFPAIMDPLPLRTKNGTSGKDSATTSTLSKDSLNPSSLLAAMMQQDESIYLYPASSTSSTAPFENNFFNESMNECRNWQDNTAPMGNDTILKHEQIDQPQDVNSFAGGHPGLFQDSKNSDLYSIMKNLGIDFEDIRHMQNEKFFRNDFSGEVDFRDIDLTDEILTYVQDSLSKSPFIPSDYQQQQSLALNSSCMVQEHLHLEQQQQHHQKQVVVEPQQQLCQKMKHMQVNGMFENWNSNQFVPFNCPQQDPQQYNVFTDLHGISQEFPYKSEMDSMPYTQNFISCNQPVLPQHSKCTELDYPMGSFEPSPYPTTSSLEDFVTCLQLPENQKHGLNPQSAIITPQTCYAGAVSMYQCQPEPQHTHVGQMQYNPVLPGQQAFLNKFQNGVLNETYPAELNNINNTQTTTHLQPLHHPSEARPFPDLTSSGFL

Assay [3] can be described thus: qHTS assay to identify small molecule that activate the aryl hydrocarbon receptor (AhR) signaling pathway - cell viability counter screen (AID 743086).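 Further: HepG2 liver cells carrying the AhR DRE luciferase reporter; series mostly up to about 70 µM; nearly all actives have a fitted effect of over 45% in size.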 Put shortly:
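HepG2-AhR-luc (HG2L7.5c1) cells, 4000/well, treated 24 h at 37 C with compound; viability measured as CellTiter-Fluor fluorescence after 30 min in the same wells as the luciferase read.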

Assay [4] addresses Peroxisome proliferator-activated receptor gamma (Homo sapiens) (UniProt P37231). Kind of assay: qHTS assay to identify small molecule agonists of the peroxisome proliferator-activated receptor gamma (PPARg) signaling pathway (AID 743094; active means well fitted activation curve with a large enough effect in the signal ratio in the repeat runs, not every such curve was filed as active; the % refers to the signal ratio). In outline: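 GeneBLAzer PPARg UAS-bla HEK293H cells carrying a stably integrated beta-lactamase reporter were pre-incubated 5 h at 37C, then exposed to compounds in DMSO for 17 h at 37C; LiveBLAzer B/G FRET substrate was added for 1 h at room temperature and fluorescence read.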

Assay [5] is described as follows: qHTS assay to identify small molecule phospholipidosis (PLD) inducers (AID 1259344; active means well fitted curve in the direction sought with a large enough effect; an effect the other way counts as inactive or inconclusive). Put shortly:
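HepG2 cells, 900/well, treated with compound plus LipidTOX Red for 24 h at 37 C; amiodarone positive and DMSO negative controls. Fixed with paraformaldehyde/Hoechst, then high-content imaging scored LipidTOX pit count and integrated intensity per well and per cell.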

The target of assay [6] is Nuclear receptor subfamily 1 group I member 2 (Rattus norvegicus) (UniProt Q9R1A7). Put plainly: Rat pregnane X receptor (rPXR) activation by small molecules, qHTS assay (AID 1346983). Further: nearly all actives have a fitted effect of over 20% in size. Further: potency means the concentration at half of the fitted maximal effect. Conditions: rPXR luciferase reporter cells, One-Glo luminescence, 24 h; max activation: stronger effect = higher value. In outline:
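Cell-based rPXR activation assay: rPXR cells, 2,000 per well, rested 5hr at 37 C, then exposed to compounds in DMSO for 24 hr at 37 C. Luciferase activity read by One-Glo luminescence after 30 min at room temperature.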

In assay [7] the target is Nuclear receptor subfamily 1 group I member 2 (Homo sapiens) (UniProt O75469). Put plainly: Human pregnane X receptor (PXR) activation by small molecules, qHTS assay (AID 1346985). Further: nearly all actives have a fitted effect of over 40% in size. Further: potency means the concentration at half of the fitted maximal effect. Put shortly:
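DPX-2 cells (HepG2 co-transfected with a PXR response element and a CYP3A4-promoter luciferase construct) were seeded at 2,000 per well, rested 5 hr at 37C, then exposed to DMSO-dissolved compounds for 24 hr. Activation was read as luciferase luminescence.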

Assay [8] has the same target. Kind of assay: CYP3A4 induction through human pregnane X receptor (PXR) by small molecules, qHTS assay (AID 1346984). Further: nearly all actives have a fitted effect of over 40% in size. Further: potency means the concentration at half of the fitted maximal effect. Put shortly: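 DPX-2 cells (HepG2 co-transfected with PXR and CYP3A4 promoter-luciferase) treated with compounds 24 h at 37C; luciferin-IPA CYP3A4 substrate 3uM final added for 3 h, then One-Glo; luminescence read. qHTS format.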
On the % scale 0 is the no-effect control and ±100 the full control effect.

Sequence of Peroxisome proliferator-activated receptor gamma (Homo sapiens) (P37231 whole entry, looked up): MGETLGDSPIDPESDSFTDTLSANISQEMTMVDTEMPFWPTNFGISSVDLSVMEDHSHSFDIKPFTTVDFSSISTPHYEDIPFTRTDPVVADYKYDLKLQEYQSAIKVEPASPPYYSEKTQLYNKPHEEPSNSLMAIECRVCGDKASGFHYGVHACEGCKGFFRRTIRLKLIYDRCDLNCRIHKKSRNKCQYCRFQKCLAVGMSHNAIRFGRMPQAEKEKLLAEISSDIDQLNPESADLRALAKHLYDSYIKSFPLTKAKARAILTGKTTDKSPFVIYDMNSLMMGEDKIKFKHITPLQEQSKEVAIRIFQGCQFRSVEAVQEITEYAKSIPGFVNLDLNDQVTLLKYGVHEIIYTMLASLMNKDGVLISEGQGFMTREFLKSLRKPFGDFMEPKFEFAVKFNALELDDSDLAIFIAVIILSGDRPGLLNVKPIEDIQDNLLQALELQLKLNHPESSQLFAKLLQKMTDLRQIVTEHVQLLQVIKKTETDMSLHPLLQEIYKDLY
Sequence of Nuclear receptor subfamily 1 group I member 2 (Rattus norvegicus) (Q9R1A7 whole entry, looked up): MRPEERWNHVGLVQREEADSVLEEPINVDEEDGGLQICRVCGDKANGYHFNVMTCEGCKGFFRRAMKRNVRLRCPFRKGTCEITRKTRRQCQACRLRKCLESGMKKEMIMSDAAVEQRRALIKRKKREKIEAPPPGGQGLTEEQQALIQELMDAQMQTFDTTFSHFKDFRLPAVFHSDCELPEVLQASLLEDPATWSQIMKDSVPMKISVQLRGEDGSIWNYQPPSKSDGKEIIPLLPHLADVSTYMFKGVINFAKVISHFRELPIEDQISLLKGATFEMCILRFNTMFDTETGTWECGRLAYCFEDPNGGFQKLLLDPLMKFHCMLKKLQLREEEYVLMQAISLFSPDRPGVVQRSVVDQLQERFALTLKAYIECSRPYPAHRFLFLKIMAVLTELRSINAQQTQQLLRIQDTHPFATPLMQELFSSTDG

On to `NC(=O)Oc1ccc(Cc2ccccc2)cc1`, for which the Potency result in assay [1], in assay [2], in assay [3], in assay [4], in assay [5] and in assay [7] was “inactive” throughout. Besides, in assay [6], the max activation was -0.809% (inactive).
With `S=C1SCN(Cc2ccccc2)CN1Cc1ccccc1`, the Potency result in assay [1], in assay [2], in assay [3] and in assay [5] was “inactive” in each case. Also, the max activation in assay [6] was 2.55% (inactive). Besides, the Potency in assay [7] is 14.1 µM (active).
As to `CO[C@H]1C=CO[C@@]2(C)Oc3c(C)c(O)c4c(O)c(c5c(nc6cc(C)ccn65)c4c3C2=O)NC(=O)/C(C)=C\C=C[C@H](C)[C@H](O)[C@@H](C)[C@@H](O)[C@@H](C)[C@H](OC(C)=O)[C@@H]1C`, in assay [5], the Potency entry was “inactive”. For the same compound, the max activation in assay [6] is -6.53% (inactive). For the same compound, in assay [7], the Potency was 10 µM (active).
For `CC1CCC(NC(=O)N(CCCl)N=O)CC1` (stereo unspecified), the Potency entry in assay [1], in assay [3], in assay [4], in assay [5] and in assay [8] was “inactive” throughout. Further, in assay [6], the Potency is 5.01 µM (active).
As to `C#C[C@]1(O)CC[C@H]2[C@@H]3CCC4=C(CCC(=O)C4)[C@H]3CC[C@@]21C`, the Potency entry in assay [1], in assay [2], in assay [3], in assay [4], in assay [5] and in assay [7] was “inactive” in each case. For the same compound, the max activation in assay [6] is 5.01% (inactive).
As for `FC(F)(F)C(F)(F)C(F)(F)C(F)(F)C(F)(F)C(F)(F)F`, the Potency result in assay [1], in assay [2], in assay [3], in assay [4], in assay [5] and in assay [7] was “inactive” each time. The max activation in assay [6] is -1.09% (inactive).
For `CN1CCN2c3ncccc3Cc3ccccc3C2C1` (stereo unspecified), the Potency entry in assay [3] and in assay [5] was “inactive” throughout. Moreover, in assay [6], the max activation is -0.13% (inactive). The Potency in assay [8] was 15.8 µM (active).
Regarding `C[C@H](CCCC(C)(C)O)[C@H]1CC[C@H]2[C@@H]3CC=C4C[C@@H](O)CC[C@]4(C)[C@H]3CC[C@]12C`, the Potency result in assay [1], in assay [2], in assay [3], in assay [4], in assay [5] and in assay [7] was “inactive” throughout. In assay [6], the max activation is -4.18% (inactive).
Turning to `CCC[C@@H]1C[C@@H](C(=O)N[C@@H]([C@H]2O[C@H](SC)[C@H](O)[C@@H](O)[C@H]2O)[C@H](C)Cl)N(C)C1`, the Potency entry in assay [1], in assay [2], in assay [3], in assay [4], in assay [5] and in assay [7] was “inactive” in each case. Besides, the max activation in assay [6] was 7.71% (inactive).
With `CC[C@@H](C(=O)[C@@H](C)[C@@H](O)[C@H](C)[C@@H]1O[C@@H]([C@@H](CC)C(=O)O)CC[C@@H]1C)[C@H]1O[C@]2(C=C[C@@H](O)[C@]3(CC[C@@](C)([C@H]4CC[C@](O)(CC)[C@H](C)O4)O3)O2)[C@H](C)C[C@@H]1C`, the Potency entry in assay [1], in assay [2], in assay [3], in assay [5] and in assay [7] was “inactive” in each case. Also, in assay [6], the max activation is -12.1% (inactive).
As for `CCCC(=O)Nc1c(I)cc(I)c(CC(CC)C(=O)O)c1I` (stereo unspecified), the Potency result in assay [4] and in assay [5] was “inactive” in each case. For the same compound, the max activation in assay [6] was -4.56% (inactive). In addition, the Potency in assay [8] is 22.4 µM (active).
With `CC(C)Cc1ccc([C@@H](C)C(=O)NS(C)(=O)=O)cc1`, the Potency entry in assay [1], in assay [2], in assay [3], in assay [5] and in assay [7] was “inactive” in each case. The max activation in assay [6] was -2.09% (inactive).
Regarding `FCOC(C(F)(F)F)C(F)(F)F`, the Potency result in assay [1], in assay [2], in assay [3], in assay [4], in assay [5] and in assay [7] was “inactive” throughout. The max activation in assay [6] was -0.275% (inactive).
On to `CC[C@@H](C(=O)O)[C@@H]1O[C@@H]([C@@H](C)[C@H](O)[C@H](C)C(=O)[C@H](CC)[C@H]2O[C@]3(C=C[C@@H](O)[C@]4(CC[C@@](C)([C@H]5CC[C@](O)(CC)[C@H](C)O5)O4)O3)[C@H](C)C[C@@H]2C)[C@@H](C)C[C@@H]1C`, for which the Potency entry in assay [1], in assay [2], in assay [3], in assay [5] and in assay [7] was “inactive” throughout. For the same compound, the max activation in assay [6] was -17.2% (inactive).
For the compound `Oc1cc(O)cc(O)c1`, the Potency entry in assay [1], in assay [2], in assay [3], in assay [4], in assay [5] and in assay [7] was “inactive” each time. In assay [6], the max activation was -1.47% (inactive).
For the compound `CC(C)C(=O)OCC(=O)[C@@]12O[C@H](C3CCCCC3)O[C@@H]1C[C@H]1[C@@H]3CCC4=CC(=O)C=C[C@]4(C)[C@H]3[C@@H](O)C[C@@]12C`, the Potency result in assay [1], in assay [2], in assay [3], in assay [4] and in assay [5] was “inactive” in each case. Further, the Potency in assay [6] was 7.94 µM (active); in assay [7], 0.631 µM (active).
For the compound `O=P(O)(O)OC[C@H](O)CO`, the Potency result in assay [1], in assay [2], in assay [3], in assay [4], in assay [5] and in assay [7] was “inactive” in each case. For the same compound, the max activation in assay [6] is -3.61% (inactive).
As to `CO/N=C(\C(=O)N[C@@H]1C(=O)N2C(C(=O)O)=CCS[C@H]12)c1csc(N)n1`, the Potency entry in assay [1], in assay [2], in assay [3], in assay [4], in assay [5] and in assay [7] was “inactive” in each case. Moreover, in assay [6], the max activation is -4.38% (inactive).
Regarding `CNC(=O)c1c(I)c(C(=O)NCC(=O)Nc2c(I)c(C(=O)O)c(I)c(C(=O)NCCO)c2I)c(I)c(N(C)C(C)=O)c1I`, the Potency result in assay [3], in assay [5] and in assay [8] was “inactive” each time. Moreover, in assay [6], the max activation was -3.62% (inactive).
On to `COC(=O)[C@H]1[C@H]2C[C@@H]3c4[nH]c5ccccc5c4CCN3C[C@H]2C[C@@H](OC(=O)c2cc(OC)c(OC)c(OC)c2)[C@@H]1OC`, for which the Potency in assay [1] is 6.68 µM (active) and inactive; in assay [2] it was 13.3 µM (active) and 6.68 µM (active). The Potency result in assay [3], in assay [5] and in assay [7] was “inactive” throughout. Besides, in assay [6], the max activation was -18.7% (inactive).

The values are drawn from PubChem BioAssay (Tox21).
